Screens deposited in PubChem BioAssay by Broad Institute.
FGF22 binding: FGF22 (human) thermal shift binding; Q9HCT0; recombinant FGF22 thermal shift, SYPRO orange fluorescence; percent of sucrose octasulfate shift, DMSO zero; activity (Tm shift, normalised), % at 9.99 µM; actives 1.5% (n = 340,000); AID 651658;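 active = mean Tm shift, scaled 0 neutral to 100 positive control, at about 1.3% or above, every replicate too, limit read from the data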
Casp6 inh: inhibitors of human caspase-6. P55212. purified caspase-6, Z-VEID-R110 cleavage fluorescence. inhibition, % at 12.5 µM. actives 0.53% (n = 350,000). AID 686996;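 active = mean inhibition across replicates at least about 35%, with every replicate also reaching that limit, limit read from the data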;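 note: 0% = median of neutral control wells and 100% = no fluorescence left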
SIRT5 inh: sirtuin-5 (human) deacylase inhibition; Q9NXA8; Purified SirT5, succinyl-peptide AMC, trypsin-coupled fluorescence; inhibition, % at 15 µM; actives 1.1% (n = 330,000); in the data active = inhibition above about 15%
Target sequence (Q9NXA8 whole entry, looked up): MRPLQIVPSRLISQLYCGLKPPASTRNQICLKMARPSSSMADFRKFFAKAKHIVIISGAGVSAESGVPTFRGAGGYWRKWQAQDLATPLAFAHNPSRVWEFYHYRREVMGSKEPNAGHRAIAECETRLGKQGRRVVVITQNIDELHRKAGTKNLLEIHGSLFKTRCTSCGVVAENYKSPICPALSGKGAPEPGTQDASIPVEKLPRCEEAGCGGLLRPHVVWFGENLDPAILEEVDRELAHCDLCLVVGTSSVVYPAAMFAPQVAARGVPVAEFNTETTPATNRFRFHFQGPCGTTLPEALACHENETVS
ERAP1 HTS inh: blocks human ERAP1 aminopeptidase activity. Q9NZ08. recombinant ERAP1, Leu-AMC fluorescence, 60 min. inhibition, % at 10.7 µM. actives 0.15% (n = 340,000). AID 652197;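 active = mean replicate inhibition of at least 30%, or all replicates individually reaching that 30% level; inactive = mean below 30% and not every replicate reaching it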;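 note: 0% = neutral control wells and 100% = L-leucinethiol positive control wells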
Active calls of the source: *. Compounds with a hit are over-represented: about 3.1% of the library has one in this group of screens.

How did COCCOC(=O)N1C(=O)[C@@]2(c3cc(C#CCCO)ccc31)[C@H](C(=O)N1CCN(c3ncccn3)CC1)[C@H]1C(=O)O[C@H](c3ccccc3)[C@H](c3ccccc3)N1[C@@H]2c1ccccc1OCCO do in these assays?
FGF22 binding: 0; Casp6 inh: 0; SIRT5 inh: 14; ERAP1 HTS inh: 2

Results for O=[N+]([O-])c1cccc(/C=N/Nc2ccccn2)c1 ?
FGF22 binding: 0; Casp6 inh: -3; SIRT5 inh: -8; ERAP1 HTS inh: -5

What do the screens show for `COc1ccc(NS(=O)(=O)c2ccc3oc(=O)ccc3c2)cc1`?
FGF22 binding: 0; Casp6 inh: 0; SIRT5 inh: -7; ERAP1 HTS inh: -1

Results for COCC(=O)N1[C@@H]2c3ccc(/C=C/c4ccccc4)c(=O)n3C[C@H]1[C@H](CO)[C@H]2C(=O)N1CCOCC1 ?
FGF22 binding: 0; Casp6 inh: 5; SIRT5 inh: -103; ERAP1 HTS inh: 108*

What do the screens show for `NNC(=O)C1CCCN1S(=O)(=O)c1ccc(Cl)cc1` (stereo not given)?
FGF22 binding: 43*; Casp6 inh: -1; SIRT5 inh: 9; ERAP1 HTS inh: -4

What do the screens show for `CCOc1cc(C(=O)OC(C)C(=O)Nc2ccc(S(N)(=O)=O)cc2)ccc1OCC(=O)N1CCOCC1` (stereo not given)?
FGF22 binding: 0; Casp6 inh: 1; SIRT5 inh: 19*; ERAP1 HTS inh: -2

How did O=C(C[C@H]1C[C@@H]2c3cc(NC(=O)Nc4ccccc4F)ccc3O[C@@H]2[C@@H](CO)O1)NCc1ccc(Oc2ccccc2)cc1 do in these assays?
FGF22 binding: 0; Casp6 inh: -4; SIRT5 inh: 18*; ERAP1 HTS inh: 3

How did Cc1ccc(O)c(NC(=S)NC(=O)/C=C/c2ccco2)c1 do in these assays?
FGF22 binding: 43*; Casp6 inh: 23; SIRT5 inh: -1; ERAP1 HTS inh: 3

Results for C[C@@H]1CCCCO[C@H](CN(C)Cc2ccc3c(c2)OCO3)[C@@H](C)CN([C@@H](C)CO)C(=O)c2cc(NC(=O)Nc3ccc(F)cc3)ccc2O1 ?
FGF22 binding: 0; Casp6 inh: -1; SIRT5 inh: 6; ERAP1 HTS inh: 3

What do the screens show for `C[C@@H]1CN([C@@H](C)CO)C(=O)Cc2cc(NC(=O)CCN3CCOCC3)ccc2O[C@H]1CN(C)C`?
FGF22 binding: 0; Casp6 inh: -1; SIRT5 inh: 3; ERAP1 HTS inh: 1

How did CCN(CC)CCCNc1ccc2ncn3c4ccc(O)cc4c(=O)c1c23 do in these assays?
FGF22 binding: 1; Casp6 inh: 30; SIRT5 inh: 0; ERAP1 HTS inh: 33*

How did COc1ccc(CNC(=O)C/C(C)=N/NC(=O)COc2ccc(C)cc2Br)cc1 do in these assays?
FGF22 binding: 43*; Casp6 inh: -3; SIRT5 inh: -5; ERAP1 HTS inh: 0

What do the screens show for `CC1CCCCC1NC(=O)COC(=O)c1ccc([N+](=O)[O-])o1` (stereo not given)?
FGF22 binding: 0; Casp6 inh: 48*; SIRT5 inh: -3; ERAP1 HTS inh: 0

Results for Cc1nnc(SCc2ccccc2)[nH]c1=O ?
FGF22 binding: 0; Casp6 inh: -2; SIRT5 inh: -5; ERAP1 HTS inh: 0

What do the screens show for `Cc1cccc(C)c1NC(=O)C1(N2C(=O)CC2c2ccccc2)CCCCC1` (stereo not given)?
FGF22 binding: 44*; Casp6 inh: 0; SIRT5 inh: -1; ERAP1 HTS inh: -1

What do the screens show for `COc1cc2c(cc1OC)C(C)N(C(=O)c1ccc(C)o1)CC2` (stereo not given)?
FGF22 binding: 0; Casp6 inh: -4; SIRT5 inh: 22*; ERAP1 HTS inh: 3

Results for CN(C)CC(C)(C)CNS(=O)(=O)c1ccc(Cl)cc1 ?
FGF22 binding: 0; Casp6 inh: 7; SIRT5 inh: -2; ERAP1 HTS inh: -2

How did O=C(COC(=O)c1ccc([N+](=O)[O-])o1)NCc1ccc(F)cc1 do in these assays?
FGF22 binding: 0; Casp6 inh: 52*; SIRT5 inh: 0; ERAP1 HTS inh: 1

What do the screens show for `O=C(COc1ccccc1)N/N=C/c1ccc2c(c1)OCO2`?
FGF22 binding: 0; Casp6 inh: 1; SIRT5 inh: 21*; ERAP1 HTS inh: 2

How did NS(=O)(=O)c1ccc(CNC(=S)Nc2ccc(F)c(Cl)c2)cc1 do in these assays?
FGF22 binding: 43*; Casp6 inh: 4; SIRT5 inh: -3; ERAP1 HTS inh: 1

What do the screens show for `Cc1ccc(NC(=O)CN(C)C(=O)Cn2ncc(Cl)c(Cl)c2=O)cc1`?
FGF22 binding: 0; Casp6 inh: 41*; ERAP1 HTS inh: -2

What do the screens show for `CO[C@H](CN(C)CC1CCOCC1)[C@@H](C)CN(C(=O)Nc1ccc(F)cc1)[C@H](C)CO`?
FGF22 binding: 1; Casp6 inh: -7; SIRT5 inh: -4; ERAP1 HTS inh: -3
